{
  "source": "the supplement of paper PMC11006884",
  "note": "The full data set covers some 6,500 targets. This sample favours those with a hit. About 2% of all pairs of compound and target were hits.",
  "data": [
    {"compound": "COC(=O)C#Cc1ccccc1 [methyl 3-phenylpropiolate]", "assay": "log2 ratio of iodoacetamide-alkyne labeling of the cysteine site, DMSO over compound (competition); higher = stronger covalent engagement of the cysteine by the compound, active = 1 or more", "conditions": "500 µM; treatment time 1 h; system: HEK293T cell lysate", "procedure,_shortened": "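HEK293T lysate (2 mg/mL) was treated with DMSO or electrophile (500 µM, 1 h, ambient temperature), then iodoacetamide alkyne (1 h), clicked to sCIP-TMT reagents, pooled, trypsin-digested overnight at 37 °C, streptavidin-enriched and acid-eluted. Peptides were run on Orbitrap Eclipse LC-MS/MS with FAIMS and quantified in FragPipe. The log2 competition ratio per cysteine is mean control-channel over mean compound-channel reporter intensity. Duplicate channels and three replicates were used, and cysteines quantified in only one replicate were excluded.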", "values": [
      {"target": "UniProt P42677_C77", "log2 ratio of iodoacetamide-alkyne labeling": "1.73 (active)"},
      {"target": "NSF C11 (UniProt P46459)", "log2 ratio of iodoacetamide-alkyne labeling": "0.206 (inactive)"},
      {"target": "NT5C2 C181 (UniProt P49902)", "log2 ratio of iodoacetamide-alkyne labeling": "0.0722 (inactive)"},
      {"target": "SRI C194 (UniProt P30626)", "log2 ratio of iodoacetamide-alkyne labeling": "-0.125 (inactive)"},
      {"target": "UniProt P26639_C107", "log2 ratio of iodoacetamide-alkyne labeling": "0.12 (inactive)"},
      {"target": "UniProt P23610_C62", "log2 ratio of iodoacetamide-alkyne labeling": "0.0767 (inactive)"},
      {"target": "HCFC1 C1895 (UniProt P51610)", "sequence (P51610 whole entry, looked up)": "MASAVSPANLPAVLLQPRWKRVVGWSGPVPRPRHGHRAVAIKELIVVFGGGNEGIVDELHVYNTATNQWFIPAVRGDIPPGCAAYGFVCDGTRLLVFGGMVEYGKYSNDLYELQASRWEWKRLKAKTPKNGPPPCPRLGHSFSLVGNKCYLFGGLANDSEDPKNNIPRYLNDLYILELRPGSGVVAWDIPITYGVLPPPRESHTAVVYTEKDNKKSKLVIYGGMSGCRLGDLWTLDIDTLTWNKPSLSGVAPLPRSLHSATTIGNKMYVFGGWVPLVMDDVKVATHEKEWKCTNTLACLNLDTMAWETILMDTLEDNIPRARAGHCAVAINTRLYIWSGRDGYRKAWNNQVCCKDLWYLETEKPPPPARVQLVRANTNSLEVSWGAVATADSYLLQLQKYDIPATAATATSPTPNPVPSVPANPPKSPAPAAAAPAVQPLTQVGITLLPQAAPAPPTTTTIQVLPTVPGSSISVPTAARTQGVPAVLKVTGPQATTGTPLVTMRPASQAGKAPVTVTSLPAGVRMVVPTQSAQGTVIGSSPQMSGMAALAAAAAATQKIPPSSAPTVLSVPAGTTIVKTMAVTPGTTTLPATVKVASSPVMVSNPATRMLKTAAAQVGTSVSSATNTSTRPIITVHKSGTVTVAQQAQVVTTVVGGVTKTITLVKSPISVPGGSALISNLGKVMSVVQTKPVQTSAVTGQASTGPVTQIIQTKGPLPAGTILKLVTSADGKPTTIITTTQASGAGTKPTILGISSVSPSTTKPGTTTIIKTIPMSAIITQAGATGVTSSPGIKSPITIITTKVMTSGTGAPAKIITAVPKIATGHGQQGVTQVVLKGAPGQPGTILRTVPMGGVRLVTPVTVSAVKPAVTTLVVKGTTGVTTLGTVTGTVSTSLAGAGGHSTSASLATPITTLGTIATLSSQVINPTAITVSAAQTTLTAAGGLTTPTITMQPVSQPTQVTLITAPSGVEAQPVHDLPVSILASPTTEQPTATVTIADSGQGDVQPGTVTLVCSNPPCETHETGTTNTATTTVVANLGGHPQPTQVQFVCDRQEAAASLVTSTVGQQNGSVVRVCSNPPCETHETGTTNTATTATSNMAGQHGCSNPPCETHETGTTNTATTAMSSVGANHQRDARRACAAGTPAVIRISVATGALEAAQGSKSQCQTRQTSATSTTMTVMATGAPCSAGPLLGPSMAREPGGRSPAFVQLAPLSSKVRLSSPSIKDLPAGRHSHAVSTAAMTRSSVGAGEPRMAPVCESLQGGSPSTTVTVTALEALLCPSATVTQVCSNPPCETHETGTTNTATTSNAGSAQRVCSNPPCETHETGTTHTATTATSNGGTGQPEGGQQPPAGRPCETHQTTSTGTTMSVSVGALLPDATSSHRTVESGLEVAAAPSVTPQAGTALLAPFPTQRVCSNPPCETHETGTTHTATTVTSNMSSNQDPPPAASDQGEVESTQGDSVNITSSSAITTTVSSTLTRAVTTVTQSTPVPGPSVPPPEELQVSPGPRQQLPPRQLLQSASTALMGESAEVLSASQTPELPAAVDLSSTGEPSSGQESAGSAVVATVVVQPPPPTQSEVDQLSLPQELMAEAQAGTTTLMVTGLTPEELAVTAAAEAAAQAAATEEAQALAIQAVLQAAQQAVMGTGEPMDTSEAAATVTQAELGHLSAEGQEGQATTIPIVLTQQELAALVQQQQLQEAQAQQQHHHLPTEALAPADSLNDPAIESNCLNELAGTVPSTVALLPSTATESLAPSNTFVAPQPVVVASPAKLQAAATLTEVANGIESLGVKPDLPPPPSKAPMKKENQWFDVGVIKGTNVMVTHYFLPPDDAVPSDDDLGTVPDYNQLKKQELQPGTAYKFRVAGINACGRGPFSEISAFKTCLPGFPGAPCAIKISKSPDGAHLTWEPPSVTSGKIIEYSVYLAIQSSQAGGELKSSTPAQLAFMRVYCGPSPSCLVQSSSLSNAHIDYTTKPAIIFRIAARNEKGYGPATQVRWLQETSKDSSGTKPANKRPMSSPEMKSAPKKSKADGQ", "log2 ratio of iodoacetamide-alkyne labeling": "1.09 (active)"},
      {"target": "RPL4 C96 (UniProt P36578)", "log2 ratio of iodoacetamide-alkyne labeling": "1.24 (active)"},
      {"target": "CAPN2 C301 (UniProt P17655)", "sequence (P17655 whole entry, looked up)": "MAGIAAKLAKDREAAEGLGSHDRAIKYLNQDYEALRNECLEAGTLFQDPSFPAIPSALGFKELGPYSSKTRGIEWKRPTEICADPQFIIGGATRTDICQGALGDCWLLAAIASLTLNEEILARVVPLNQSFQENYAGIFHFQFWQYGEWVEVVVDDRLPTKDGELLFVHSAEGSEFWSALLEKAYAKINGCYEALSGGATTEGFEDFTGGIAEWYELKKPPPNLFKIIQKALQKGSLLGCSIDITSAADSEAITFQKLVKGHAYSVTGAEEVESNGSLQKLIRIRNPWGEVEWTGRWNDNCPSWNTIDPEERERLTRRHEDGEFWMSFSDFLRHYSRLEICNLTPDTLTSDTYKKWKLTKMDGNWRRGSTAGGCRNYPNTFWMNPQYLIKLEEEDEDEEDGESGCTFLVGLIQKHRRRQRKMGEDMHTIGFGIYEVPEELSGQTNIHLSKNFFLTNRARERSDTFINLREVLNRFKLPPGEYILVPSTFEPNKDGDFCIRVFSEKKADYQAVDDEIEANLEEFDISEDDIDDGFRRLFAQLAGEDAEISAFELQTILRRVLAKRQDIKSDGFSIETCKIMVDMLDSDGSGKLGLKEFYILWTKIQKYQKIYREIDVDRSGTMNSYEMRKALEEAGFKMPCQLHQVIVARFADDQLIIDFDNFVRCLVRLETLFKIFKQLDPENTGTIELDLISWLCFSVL", "log2 ratio of iodoacetamide-alkyne labeling": "2.17 (active)"},
      {"target": "RPL14 C42 (UniProt P50914)", "log2 ratio of iodoacetamide-alkyne labeling": "1.82 (active)"},
      {"target": "SEPHS1 C31 (UniProt P49903)", "log2 ratio of iodoacetamide-alkyne labeling": "0.175 (inactive)"},
      {"target": "CYC1 C219 (UniProt P08574)", "log2 ratio of iodoacetamide-alkyne labeling": "0.0599 (inactive)"},
      {"target": "VDAC2 C8 (UniProt P45880)", "log2 ratio of iodoacetamide-alkyne labeling": "0.376 (inactive)"},
      {"target": "PARP1 C128 (UniProt P09874)", "log2 ratio of iodoacetamide-alkyne labeling": "0.229 (inactive)"},
      {"target": "GMPS C137 (UniProt P49915)", "log2 ratio of iodoacetamide-alkyne labeling": "0.217 (inactive)"},
      {"target": "PFN1 C17 (UniProt P07737)", "log2 ratio of iodoacetamide-alkyne labeling": "-0.417 (inactive)"},
      {"target": "UROD C308 (UniProt P06132)", "sequence (P06132 whole entry, looked up)": "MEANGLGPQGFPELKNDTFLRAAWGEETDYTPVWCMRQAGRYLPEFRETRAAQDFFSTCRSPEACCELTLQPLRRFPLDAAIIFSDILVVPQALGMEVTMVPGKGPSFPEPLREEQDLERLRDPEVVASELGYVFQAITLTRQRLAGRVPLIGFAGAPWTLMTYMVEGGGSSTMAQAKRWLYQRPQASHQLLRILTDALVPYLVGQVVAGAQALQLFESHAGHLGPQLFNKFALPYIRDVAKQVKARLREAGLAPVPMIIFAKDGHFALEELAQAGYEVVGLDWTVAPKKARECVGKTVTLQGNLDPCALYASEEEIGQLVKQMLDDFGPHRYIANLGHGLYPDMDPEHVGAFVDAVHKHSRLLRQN", "log2 ratio of iodoacetamide-alkyne labeling": "0.28 (inactive)"},
      {"target": "ADD1 C253 (UniProt P35611)", "log2 ratio of iodoacetamide-alkyne labeling": "0.101 (inactive)"},
      {"target": "IGF2R C2232 (UniProt P11717)", "log2 ratio of iodoacetamide-alkyne labeling": "1.08 (active)"},
      {"target": "UniProt P17812_C218", "log2 ratio of iodoacetamide-alkyne labeling": "-0.193 (inactive)"},
      {"target": "PDHB C306 (UniProt P11177)", "sequence (P11177 whole entry)": "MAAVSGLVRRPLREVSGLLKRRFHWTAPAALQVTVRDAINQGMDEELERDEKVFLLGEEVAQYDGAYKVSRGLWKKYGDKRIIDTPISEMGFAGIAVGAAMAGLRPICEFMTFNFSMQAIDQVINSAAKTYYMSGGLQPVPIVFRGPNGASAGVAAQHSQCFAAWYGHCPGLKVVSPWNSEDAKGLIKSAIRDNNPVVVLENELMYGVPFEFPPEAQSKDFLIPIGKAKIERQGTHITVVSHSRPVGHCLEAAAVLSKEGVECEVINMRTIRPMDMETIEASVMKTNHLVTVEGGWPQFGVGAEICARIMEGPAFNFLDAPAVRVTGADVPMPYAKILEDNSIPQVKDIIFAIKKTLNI", "log2 ratio of iodoacetamide-alkyne labeling": "-0.122 (inactive)"},
      {"target": "PCNA C62 (UniProt P12004)", "log2 ratio of iodoacetamide-alkyne labeling": "0.0598 (inactive)"},
      {"target": "IDH2 C154 (UniProt P48735)", "log2 ratio of iodoacetamide-alkyne labeling": "0.393 (inactive)"},
      {"target": "UniProt P28482_C254", "log2 ratio of iodoacetamide-alkyne labeling": "-0.0158 (inactive)"},
      {"target": "PPP2R1B C306 (UniProt P30154)", "log2 ratio of iodoacetamide-alkyne labeling": "0.0579 (inactive)"},
      {"target": "U2AF1L5 C67 (UniProt P0DN76)", "log2 ratio of iodoacetamide-alkyne labeling": "0.366 (inactive)"},
      {"target": "DCK C9 (UniProt P27707)", "log2 ratio of iodoacetamide-alkyne labeling": "1.15 (active)"},
      {"target": "PHKA1 C1082 (UniProt P46020)", "log2 ratio of iodoacetamide-alkyne labeling": "0.236 (inactive)"},
      {"target": "UniProt O95071_C739", "log2 ratio of iodoacetamide-alkyne labeling": "0.0375 (inactive)"},
      {"target": "UniProt P0DN79_C15", "log2 ratio of iodoacetamide-alkyne labeling": "2.27 (active)"},
      {"target": "FASN C1548 (UniProt P49327)", "log2 ratio of iodoacetamide-alkyne labeling": "-0.00359 (inactive)"},
      {"target": "PLS3 C33 (UniProt P13797)", "log2 ratio of iodoacetamide-alkyne labeling": "1.04 (active)"},
      {"target": "MSN C284 (UniProt P26038)", "log2 ratio of iodoacetamide-alkyne labeling": "-0.16 (inactive)"},
      {"target": "PPP2R1A C294 (UniProt P30153)", "log2 ratio of iodoacetamide-alkyne labeling": "0.323 (inactive)"},
      {"target": "TMPO C341 (UniProt P42166)", "sequence (P42166 whole entry, looked up)": "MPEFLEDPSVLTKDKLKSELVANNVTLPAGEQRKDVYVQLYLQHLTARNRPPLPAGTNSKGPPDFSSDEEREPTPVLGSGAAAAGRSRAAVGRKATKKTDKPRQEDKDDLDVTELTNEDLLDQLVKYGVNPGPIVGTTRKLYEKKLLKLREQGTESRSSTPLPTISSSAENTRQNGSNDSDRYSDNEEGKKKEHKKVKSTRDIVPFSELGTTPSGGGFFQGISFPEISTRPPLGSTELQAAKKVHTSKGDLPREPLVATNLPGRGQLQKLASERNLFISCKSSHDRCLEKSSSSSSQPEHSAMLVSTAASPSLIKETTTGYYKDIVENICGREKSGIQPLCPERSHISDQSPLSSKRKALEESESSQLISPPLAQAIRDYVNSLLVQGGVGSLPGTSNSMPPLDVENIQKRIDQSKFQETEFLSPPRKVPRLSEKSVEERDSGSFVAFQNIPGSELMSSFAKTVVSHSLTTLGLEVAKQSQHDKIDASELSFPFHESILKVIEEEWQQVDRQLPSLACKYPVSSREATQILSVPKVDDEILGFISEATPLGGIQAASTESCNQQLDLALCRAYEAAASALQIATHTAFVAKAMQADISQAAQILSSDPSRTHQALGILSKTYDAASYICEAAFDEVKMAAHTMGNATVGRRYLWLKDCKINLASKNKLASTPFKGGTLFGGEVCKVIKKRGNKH", "log2 ratio of iodoacetamide-alkyne labeling": "1.77 (active)"},
      {"target": "MCM4 C162 (UniProt P33991)", "sequence (P33991 whole entry, looked up)": "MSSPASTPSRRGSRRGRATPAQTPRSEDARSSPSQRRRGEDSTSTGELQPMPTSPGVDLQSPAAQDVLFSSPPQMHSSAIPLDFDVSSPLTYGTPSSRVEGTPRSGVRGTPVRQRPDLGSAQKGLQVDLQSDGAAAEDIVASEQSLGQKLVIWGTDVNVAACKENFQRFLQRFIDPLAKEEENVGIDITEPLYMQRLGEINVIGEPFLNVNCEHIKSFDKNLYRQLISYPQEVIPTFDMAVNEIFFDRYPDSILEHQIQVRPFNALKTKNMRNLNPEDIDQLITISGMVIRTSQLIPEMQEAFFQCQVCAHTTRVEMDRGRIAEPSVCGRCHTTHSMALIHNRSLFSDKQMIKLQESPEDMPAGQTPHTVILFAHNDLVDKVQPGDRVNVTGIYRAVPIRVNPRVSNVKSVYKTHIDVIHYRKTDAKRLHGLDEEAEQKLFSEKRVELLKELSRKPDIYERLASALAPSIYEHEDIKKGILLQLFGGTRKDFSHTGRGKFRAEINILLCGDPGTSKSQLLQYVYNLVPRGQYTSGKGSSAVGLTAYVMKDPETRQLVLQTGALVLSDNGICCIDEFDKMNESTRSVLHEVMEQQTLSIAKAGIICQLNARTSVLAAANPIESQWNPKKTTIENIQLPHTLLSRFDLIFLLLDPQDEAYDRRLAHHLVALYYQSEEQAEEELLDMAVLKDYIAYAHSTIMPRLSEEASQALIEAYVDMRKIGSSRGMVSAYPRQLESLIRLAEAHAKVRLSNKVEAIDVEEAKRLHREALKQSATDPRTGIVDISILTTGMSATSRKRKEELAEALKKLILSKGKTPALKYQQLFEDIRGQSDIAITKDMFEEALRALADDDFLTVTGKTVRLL", "log2 ratio of iodoacetamide-alkyne labeling": "0.055 (inactive)"},
      {"target": "MCC C714 (UniProt P23508)", "log2 ratio of iodoacetamide-alkyne labeling": "0.565 (inactive)"}
    ]}
  ]
}
